TrxR1 inh – qHTS Assay for Inhibitors of Mammalian Selenoprotein Thioredoxin Reductase 1 (TrxR1): qHTS; 1% of 390,000 active; Thioredoxin reductase 1, cytoplasmic (Rattus norvegicus), O89049; recombinant rTrxR1, NADPH fluorescence consumption, selenite substrate; Potency, µM (titrated, usually from 114 µM), for the others: top-dose activity change, negative = inhibition, actives largely listed as inhibitors; also: potency is read from the fitted curve at half-maximal effect; nearly all actives have a fitted effect of over 65% in size
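Rat TrxR1 (90 nM in the dispensed reagent) was pre-reduced with 400 uM NADPH for 5 min at room temperature, then incubated with compound for 15 min. After 400 uM selenite was added, NADPH fluorescence (Ex 340/Em 450 nm) was followed for 8 min.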
GALK inhibitor – qHTS Assay for Inhibitors of Human Galactokinase (GALK); P51570; Purified GALK, Kinase-Glo residual ATP luminescence; Potency, µM (doses to about 57.5 µM), inactives show top-dose activity change, negative = inhibition, most hits filed as inhibitors; 0.007% of 270,000 active; AID 1868, 2009; also: potency is read from the fitted curve at half-maximal effect
Target sequence (P51570 whole entry, looked up): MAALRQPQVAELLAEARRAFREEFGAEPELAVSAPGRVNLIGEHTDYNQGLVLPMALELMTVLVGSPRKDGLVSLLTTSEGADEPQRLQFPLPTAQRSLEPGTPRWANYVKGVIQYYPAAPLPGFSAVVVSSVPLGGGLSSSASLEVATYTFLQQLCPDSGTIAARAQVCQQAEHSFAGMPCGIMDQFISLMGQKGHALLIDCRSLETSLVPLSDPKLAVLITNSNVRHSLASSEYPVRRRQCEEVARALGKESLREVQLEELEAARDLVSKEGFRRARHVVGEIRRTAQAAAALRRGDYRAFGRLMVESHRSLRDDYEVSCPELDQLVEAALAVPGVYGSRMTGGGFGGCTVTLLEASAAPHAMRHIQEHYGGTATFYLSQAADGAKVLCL
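Kinase-Glo Plus luminescence measured ATP left after a 1 h room-temperature reaction. The reaction used 5 nM GALK, 100 uM galactose and 35 uM ATP at pH 8.0 (20 mM HEPES, 5 mM MgCl2, 60 mM NaCl, 1 mM DTT, 0.01% BSA).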
Giardia kill – Small Molecules that selectively kill Giardia lamblia: qHTS | Giardia lamblia trophozoite viability | activity change, % at 7.66 µM, hits read low | 0.15% of 340,000 active | AID 540267, 2011; in the data active = activity change below about -80%; inconclusive = between about -30% and that limit;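 also: parasites exposed to compound for two days anaerobically before the ATP read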
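Viability, read as ATP luminescence: trophozoites at 100 cells/well, compound added, 48 hrs anaerobic at 37 deg C, then 15-30 min room-temperature development before reading.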
PI4K2A inh – qHTS for small molecular inhibitors of PI4K2A; 0.13% of 420,000 active; purified PI4K2A, ADP-Glo luminescence, 1 h; active compounds read low; Phosphatidylinositol 4-kinase type 2-alpha (Homo sapiens), Q9BTU6; activity change, negative = inhibition, % at 76.9 µM; AID 1346378, 2018; in the data active = activity change below about -50%; inconclusive = mostly about -30% to -49%;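 also: -100% = wells without enzyme as full effect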
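ADP-Glo luminescence measured ADP generated by PI4K2A enzyme (4 ug/mL before mixing) with 1.2 mM PI substrate (pre-mix) and 300 microM ATP (pre-mix). Tris pH7.5 buffer with MgCl2, Triton X-100; 1 h reaction at ambient temperature.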
TrxR1 substrate – qHTS Assay for Substrates of Mammalian Selenoprotein Thioredoxin Reductase 1 (TrxR1): qHTS; 0.01% of 390,000 active; Potency, µM (doses to about 114 µM), for the others: at the highest dose activity change, negative = substrate turnover; Thioredoxin reductase 1, cytoplasmic (Rattus norvegicus), O89049; purified TrxR1 substrate turnover, NADPH consumption readout; also: potency is read from the fitted curve at half-maximal effect; nearly all actives have a fitted effect of over 50% in size
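Rat TrxR1, dispensed at 90 nM, was prereduced with 400 uM NADPH (final) for 5 min at ~22 deg C, then incubated with compound 15 min before 400 uM selenite. A first-read NADPH fluorescence drop versus no-compound background flagged substrates.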
Coupling enz – qHTS Assay for Inhibitors of Fructose-1,6-bisphosphate Aldolase from Giardia Lamblia: Coupling assay counterscreen; coupling enzyme system counterscreen, AmpLite Red fluorescence; activity change, negative = inhibition, % at 58.2 µM, hits read low; 0.67% of 290,000 active; in the data active = activity change below about -30%
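Activity here indicates interference with the coupling reaction, not aldolase inhibition. Compounds at 57.5 uM final met coupling enzymes for 10 min at RT; substrate and AmpLite Red detection followed, with a 525/598 nm fluorescence read after 20 min.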
Starred values were filed as active, the others as inactive; ? = inconclusive; . = not tested or not shown; ! = repeats disagree; [ ] = remark or other dose. In the library only some 1.5% were active in any assay of this set; here they are far more common. Unless noted, calls follow the shape of the dose curve; as a rule, active = well fitted curve in the direction sought with a large enough effect; inconclusive = small, poorly fitted or top-dose-only effect, or another doubt; inactive = no such curve, though single readings can be large; an effect the other way counts as inactive or inconclusive. Unless noted, % is scaled to controls: 0 for no effect and ±100 for the full control effect.

SMILES	TrxR1 inh	GALK inhibitor	Giardia kill	PI4K2A inh	TrxR1 substrate	Coupling enz
COc1ccc(C(=O)Nc2ccc3c(c2)C(=O)c2ccccc2C3=O)cc1OC	-4%	.	0	-1	0%	1
O=c1oc2ccccc2c(N2CCCCC2)c1CN1CCCC1	5%	-2%	-3	4	4%	-1
COc1ccc(-n2ncc3c(N4CCCCC4)ncnc32)cc1	15%	2%	-82*	?	15%	-2
CN(C)c1cccc2c(/C=N/O)ccc(N(C)C)c12	5%[57.1 µM]	-2%	10	1	0%[57.1 µM]	-20
O=C(C1COc2ccccc2O1)N1CCN(c2ccc(F)cc2)CC1 (centres undefined)	9%	0%	11	0	5%	1
Cc1nn(-c2ccccn2)c2nc(-c3cccs3)cc(C(=O)NCc3ccco3)c12	-18%	0%	-8	-7	145%	-2
CCN(CC)CCNc1cc(C)nc2c1C(=O)C(=O)C=C2N1CCCCC1	-5%	1%	-1	0	-7%	-64*
COc1cccc(CNc2ccc(N3CCCCC3)cc2)c1OC	?	0%	11	-10	-4%[57.1 µM]	-34*
COc1ccc(OC)c(NC(=O)NC2CCCCCCC2)c1	7%	-1%	-22	-4	-1%	.
CCCCCC1CCNCC1	13%	.	.	.	11%	.
Cc1ccc(Cn2c(=S)[nH]c3ccc(N4CCOCC4)cc3c2=O)o1	4.5µM*	-1%	-2	-24	5%	-29
CC1=C(/C=C/C(C)=C\C=C\C(C)=C\C(=O)O)C(C)(C)CCC1	.	.	.	.	.	9
COc1cc(SSc2cc(OC)cc([N+](=O)[O-])c2N)c(N)c([N+](=O)[O-])c1	64%	8%	-25	-13	-10%	-30*
Cc1cc(NC(=O)CSc2nc3cc(Cl)ccc3o2)no1	8%	6%	-6	-15	0%	-1
Cc1ccc2nc(N/N=C\c3ccc([N+](=O)[O-])o3)nc(-c3ccccc3)c2c1	?	3%	-99*	-10	-11%[57.1 µM]	5
Cc1ccc(NC(=O)c2cc(-n3cnnc3)ccc2Cl)cc1	18%	1%	-3	6	5%	2
COc1ccc(-n2cccc2/C=C/[N+](=O)[O-])cc1	10µM*	.	-19	-12	3%	-4
Cc1ccc(CNC(=O)CCC2CCCN(C(=O)c3ccc4c(c3)OCO4)C2)o1 (centres undefined)	71µM*	0%	4	0	-4%	0
O=c1[nH]c2cc(Cl)c(O)cc2o1	.	.	.	.	.	1
CCCCn1nc(C(=O)Oc2ccc3c(C)cc(=O)oc3c2)c2ccccc2c1=O	79µM*	-2%	-20	-5	569%	-2
C=CC(=O)c1ccc(CCCCCC)cc1	13µM*	.	.	32	17%[57.1 µM]	4
COc1cccc(CNC(=O)c2oc3ccc4c(c3c2C)C(=O)CC(C)(C)O4)c1OC	13%	.	.	0	4%	.
Cn1c(=O)oc2cc(S(=O)(=O)NC(Cc3ccccc3)C(=O)Nc3ccc(F)c(Cl)c3)ccc21 (centres undefined)	21%	.	.	-13	5%	.
Cc1ccc(N2C(=O)CSCC2=O)cc1	-6%	-1%	-11	4	-4%	0
Oc1ccc(N=Cc2ccc(O)c(O)c2)cc1	-26%	-3%	-1	-28	-12%	-46*
SMILES	TrxR1 inh	GALK inhibitor	Giardia kill	PI4K2A inh	TrxR1 substrate	Coupling enz
CCCCCCNC(=O)c1cc(-c2ccco2)nc2ccccc12	3.5µM*	-2%	4	16	104%	3
O=C(CSc1nc2ccc(Cl)cc2[nH]1)c1ccc2c(c1)OCO2	4%[57.1 µM]	-1%	3	7	-1%[57.1 µM]	-36*
COc1ccc(N/C(=C/[N+](=O)[O-])SC)cc1	7.1µM*	11%	6	1	3%[57.1 µM]	-1
CC[n+]1c(/C=C/C=C2/N(C)c3ccccc3C2(C)C)sc2ccccc21	8%[57.1 µM]	.	.	?	8%[57.1 µM]	.
CC(=O)c1ccc(OCc2cc(C(=O)N(C)Cc3ccon3)no2)cc1	3%	-2%	25	-8	-4%	.
COc1cccc(/C=c2/[nH]c(=O)/c(=C\c3cccc(OC)c3OC)[nH]c2=O)c1OC	7%	.	.	.	-5%	.
O=C1CC(Nc2ccc(N3CCOCC3)cc2)C(=O)N1c1ccccc1 (centres undefined)	?	0%	-6	-3	13%	1
CN(C)c1ccc(/C=C/N2C=CCc3c2ccc2ccccc32)cc1	-10%	.	.	.	3%	.
CC1(C)CCC2=C(O1)c1ccccc1C(=O)C2=O	25µM*!	.	.	-52*	18µM*	-56*
O=c1c(C(c2nnnn2C2CCCCC2)N2CCCCC2)coc2ccc(Cl)cc12 (centres undefined)	28µM*	1%	-2	7	2%	0
CC(C)(C)NC(=O)CCN(/N=C/c1ccc([N+](=O)[O-])o1)C1=NS(=O)(=O)c2ccccc21	?	1%	-92*	4	-13%	-5
Cc1ccc(Sc2c([N+](=O)[O-])c(=O)n(C)c3ccccc23)cc1	2µM*	-5%	-26	-9	1%	-2
CN(C)CCN(Cc1ccsc1)c1ccccn1	.	.	.	0	.	.
CC[C@H](C)[C@H](NC(=O)[C@H](Cc1ccc(O)cc1)NC(=O)[C@H](Cc1cnc[nH]1)NC(=O)[C@H](CCCNC(=N)N)NC(=O)[C@H](CC(C)C)NC(=O)[C@H](C)NC(=O)[C@H](CO)NC(=O)[C@H](Cc1ccc(O)cc1)NC(=O)[C@H](Cc1ccc(O)cc1)NC(=O)[C@H](CCCNC(=N)N)NC(=O)[C@H](C)NC(=O)[C@H](CC(C)C)NC(=O)[C@H](CC(=O)O)NC(=O)[C@H](CCC(=O)O)NC(=O)[C@H](C)NC(=O)[C@@H]1CCCN1C(=O)[C@H](C)NC(=O)[C@H](CC(=O)O)NC(=O)[C@H](CCC(=O)O)NC(=O)CNC(=O)[C@@H]1CCCN1C(=O)[C@H](CC(N)=O)NC(=O)[C@H](CC(=O)O)NC(=O)[C@@H]1CCCN1C(=O)[C@H](CCCCN)NC(=O)[C@H](CO)NC(=O)[C@@H]1CCCN1C(=O)[C@@H](N)Cc1ccc(O)cc1)C(=O)N[C@@H](CC(N)=O)C(=O)N[C@@H](CC(C)C)C(=O)N[C@H](C(=O)N[C@H](C(=O)N[C@@H](CCCNC(=N)N)C(=O)N[C@@H](CCC(N)=O)C(=O)N[C@@H](CCCNC(=N)N)C(=O)N[C@@H](Cc1ccc(O)cc1)C(N)=O)[C@@H](C)O)[C@@H](C)CC	.	.	.	.	.	3
NNC(=O)c1ccc(C(=O)N(c2ccccc2)c2ccccc2)cc1	-6%	.	.	.	-4%	.
CN(C)c1ccc(/C=C/c2ccnc3c(Cl)cccc23)cc1	-7%	.	.	.	-7%	.
Cc1nc([N+](=O)[O-])cn1CC(=O)c1ccc(Cl)cc1	22%	10%	-15	-2	1%	1
C#CCOCCOCCOCCNc1nc(N2CCN(C(=O)[C@H](CCCCN)n3cc([C@@H](N)CC(C)C)nn3)CC2)nc(N2CCN(C(=O)[C@H](Cc3cc4ccccc4[nH]3)n3cc([C@@H](N)Cc4ccc(O)cc4)nn3)CC2)n1	45µM*	0%	7	-5	8%	1
COc1ccc(/C=C2/C(=O)ON=C2c2ccccc2)cc1OC	32µM*	1%	8	-8	7%	1
CCOC(=O)c1cnc2ccc(OCC)cc2c1NCc1ccccc1	15%	2%	5	-2	33%	-44*
